Compound activity (PubChem)
S-ASM inh – Inhibitors of Secretory Acid Sphingomyelinase (S-ASM): qHTS | Sphingomyelin phosphodiesterase (Homo sapiens), P17405 | placental ASM, HMU-PC fluorogenic substrate, 60 min | Potency, µM (doses to about 57.5 µM), inactives show at the highest dose activity change, negative = inhibition, hits mostly inhibitors | actives 0.006% (n = 340,000); note: potency is the fitted concentration of half-maximal effect
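Steps: dispense placental human ASM, pin compound, wait 10 min at room temperature, add HMU-PC0 substrate at 9 uM final, incubate 60 min at 37 °C, add stop solution raising pH to 10, read fluorescence.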
Mito fusion yeast – qHTS Assay for Small Molecule Inhibitors of Mitochondrial Division or Activators of Mitochondrial Fusion; actives 0.23% (n = 320,000); Potency, µM (top dose mostly 46.1 µM), without a hit: at the highest dose growth rescue (activation), hits mostly activators; AID 485298, 2010; S. cerevisiae fusion-defective mutant growth rescue, CellTiterGlo 48 h; note: potency is the fitted concentration of half-maximal effect; % of control where 0% means no effect; nearly all actives have a fitted effect of over 45% in size
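Compounds are tested for their ability to restore growth of mitochondrial fusion-defective yeast strains at non-permissive 37C in YPEG medium over 48 hours. Viability is quantified by luciferase luminescence.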
RGS4 inh – Inhibitors of Regulator of G Protein Signaling (RGS) 4: qHTS. Regulator of G-protein signaling 4 (Homo sapiens), P49798. Transcreener GDP fluorescence polarization, RGS4-accelerated GTP hydrolysis. Potency, µM (top dose mostly 114 µM), for inactives: at the top dose activity change, negative = inhibition, usual class: inhibitors. actives 0.039% (n = 390,000). AID 504845, 2011; note: potency is the fitted concentration of half-maximal effect; % is set by controls: 0 for no effect and ±100 for the full control effect; nearly all actives have a fitted effect of over 75% in size
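MLSMR compounds (23 nl, pin-transferred) preincubated 10 min at room temperature with a 500nM (2x) first reagent, then RGS4 at 900nM (2x) plus Transcreener GDP mix added; fluorescence polarization (620/688 nm) read before and after 90 min at 30 °C.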
IDH1 R132H inh – qHTS for Inhibitors of mutant isocitrate dehydrogenase 1 (IDH1): qHTS; Isocitrate dehydrogenase [NADP] cytoplasmic (Homo sapiens), O75874; IDH1-R132H enzyme, NADPH consumption, diaphorase/resazurin fluorescence; Potency, µM (doses to about 76.6 µM), inactives show top-dose activity change, negative = inhibition, most hits filed as inhibitors; actives 0.093% (n = 390,000); AID 602179, 2012; note: potency is the fitted concentration of half-maximal effect; % is set by controls: 0 for no effect and ±100 for the full control effect; nearly all actives have a fitted effect of over 65% in size
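IDH1-R132H (0.5 ug/mL) preincubated 30 min with compound, then NADPH (0.016 mM) and alpha-KG (2 mM) added; 80 min at RT, pH 7.5. Remaining NADPH coupled via diaphorase/resazurin to fluorescence (540/590 nm); concentration-response curves normalized to no-enzyme control.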
ClpP mod – qHTS Assay for Activators of ClpP. Potency, µM (titrated, usually from 57.5 µM), inactives show at the top dose activity change, negative = active. ATP-dependent Clp protease proteolytic subunit (Bacillus subtilis (strain 168)), P80244. purified B. subtilis ClpP, FRET peptide cleavage, 20 min. actives 1.9% (n = 340,000); active = well fitted falling curve with a large enough effect; inconclusive = small, poorly fitted or top-dose-only effect; inactive = no such curve, though single readings can be large or run the other way; note: potency is the fitted concentration of half-maximal effect; the source files actives as falling curves though it sought activators and does not explain the sign; nearly all actives have a fitted effect of over 65% in size
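Purified B. subtilis ClpP, 10 microg/mL final in Tris/HCl pH8 with KCl, BSA, glycerol and Tween-20, cleaved an Abz/nitrotyrosine-quenched decapeptide. Fluorescence (ex 320, em 430) was read at 0 and 20 min at room temperature. Delta was normalized to 5.8 microM ADEP and DMSO/no-enzyme controls.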
LDHA block – qHTS assay for inhibitors of human lactate dehydrogenase; AID 1347041, 2019; purified LDHA, NADH/diaphorase-resazurin fluorescence; hits give low values; activity change, % (values are at about 110 or 230 µM); L-lactate dehydrogenase A chain (Homo sapiens), P00338; actives 0.15% (n = 480,000); in the data active = activity change below about -30%; inconclusive = mostly about -25% to -30%;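 note: plate controls were DMSO wells for no effect and wells without enzyme for full effect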
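Human LDH5 (2 nM) was incubated with 0.06 mM NADH and 0.2 mM pyruvate for 5 min at room temperature in Tris pH 7.4. Remaining NADH was coupled through diaphorase/resazurin, and resorufin fluorescence was read at 0 and 20 min.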
* hit, by the source's call; i = inactive; ? = inconclusive; . = no result given; ! = not confirmed by another sample; [ ] = another dose, or the depositor's remark. Shown is part of a subset that was picked to be rich in hits. Unless noted, calls come from the whole dose curve; as a rule, active = well fitted curve in the direction sought with a large enough effect; inconclusive = small, poorly fitted or top-dose-only effect, or another doubt; inactive = no such curve, though single readings can be large; an effect the other way counts as inactive or inconclusive.

SMILES | S-ASM inh | Mito fusion yeast | RGS4 inh | IDH1 R132H inh | ClpP mod | LDHA block
CCN(CC)CCCN(Cc1cc2ccc(C)c(C)c2[nH]c1=O)C(=O)NC1CCCCC1 | -1% | 1% | 8% | -4% | 28µM* | -1
COCCn1c(N)c(C(=O)NCC2CCCO2)c2nc3ccccc3nc21 (stereo not given) | i | -9% | 5% | 6% | ? | 17
COc1cc(OC)cc(C(=O)N2CCN(C3CCN(Cc4ccccc4)CC3)CC2)c1 | 1% | -10% | -6% | 2% | 1% | -31*
CN1CCCCc2c1nc1c(c2N)CCCC1 | -2% | 0% | 20% | 5% | 25µM* | -10
Fc1ccccc1/C=N/Nc1ncnc2ccccc12 | -6% | 3% | 11% | 0% | . | 2
CCOc1ccc(C(=O)Nc2cc3c(cc2N2CCCC2)n(C)c(=O)c(=O)n3C)cc1OCC | . | . | -14% | -6% | 28µM* | 27
CCN(CC)c1nn2c(=O)c(C(=O)NCCc3ccccc3C)cnc2s1 | . | . | 15% | 7% | 4µM* | -7
Cc1cccc(CS(=O)(=O)N2CCC(C(=O)N3CCN(c4ccccc4F)CC3)CC2)c1 | . | . | . | . | . | 1
O=C(c1cc(O)c(O)c([N+](=O)[O-])c1)c1ccccc1F | ? | 18µM*! | -11%[56.9 µM] | 4% | -1% | 0
Cc1ccc(CSC2=NS(=O)(=O)c3ccccc3N2Cc2ccccc2)cc1 | . | . | . | . | . | 5
CC1CCCCN1S(=O)(=O)c1ccc(C(=O)Nc2ccccc2-c2nc3ccccc3[nH]2)cc1 (stereo not given) | 52% | 4% | 16% | -3% | 13µM* | -4
CCCNC(=O)c1ccc2c(c1)sc1nc(-c3ccc(C)cc3)cn12 | . | . | -7% | 0% | 32µM* | -3
COc1ccc(-c2nc(CNS(=O)(=O)c3ccccc3)cs2)cc1 | . | . | -12% | . | -7% | -5
C#CCSc1nnc(-c2sc(-c3ccccc3)nc2C)n1C | 6% | -7% | -9% | 8% | 18µM* | -8
CCC1CCc2c(sc(NC(=O)c3ccc(C)cc3)c2C#N)C1 (stereo not given) | . | . | . | . | . | 1
CC(=O)Nc1ccc(C=NNc2ccc(S(=O)(=O)Nc3ccccc3C(=O)O)cc2[N+](=O)[O-])cc1 | ? | . | -7% | -4% | . | ?
Cc1ccc(-c2c(C(=O)N(C)Cc3ccccc3)oc(=O)c3ccccc23)cc1 | -1% | 16µM* | -4% | 15% | -1% | -4
NCCCCOCc1ccccc1 | . | . | . | . | . | 2
O=C(OCCN1CCN(c2ncc(C(F)(F)F)cc2Cl)CC1)c1ccc(F)cc1 | -1% | 10% | 6% | 3% | 2% | -1
O=c1c(C=Nc2ccc(Cl)cc2)c[nH]n1-c1cccc(Cl)n1 | 3% | 0% | 2% | 14% | -1% | -52*
Cc1onc(-c2ccccc2)c1C(=O)Nc1ccncc1 | 5% | -4% | 54% | 3% | -3% | -12
Cc1cn2c(=O)c(S(=O)(=O)NCCc3ccccc3)c(C)nc2s1 | . | . | 14% | 0% | 28µM* | -4
COc1ccc(C2=NN(C(=O)c3cccs3)C(O)(C(F)(F)F)C2)cc1 (stereo not given) | -13% | 0% | -15% | -3% | . | 1
O=C(CCc1c[nH]c2ccccc12)Nc1ccc(S(=O)(=O)Nc2ncccn2)cc1 | 2% | -6% | 5% | 8% | 32µM* | -4
Cc1ccc(NC(=O)Cc2nc(-c3c(N)n(C)c(=O)n(C)c3=O)cs2)c(C)c1 | . | . | . | . | . | 1
SMILES | S-ASM inh | Mito fusion yeast | RGS4 inh | IDH1 R132H inh | ClpP mod | LDHA block
COc1ccc(-c2cc(-c3ccccc3)nc(Cl)n2)cc1OC | 79% | -6% | 11% | -15% | . | 0
CC(=O)c1cccc(NC(=O)C(C)N2CCN(C(=O)c3cccs3)CC2)c1 (stereo not given) | . | . | . | . | . | 5
COc1ccccc1C(=O)N/N=C(\C)c1ccc(NC(=O)C2CC2)cc1 | 12% | -8% | 17% | 4% | 28µM* | -4
Cc1cc(CN(C)C)c(O)c(C2(C)CCCCC2)c1 | 1% | 0% | 29% | 4% | 22µM* | -2
CCOc1ccc(N2CC(C(=O)Nc3ncccc3C)CC2=O)cc1 (stereo not given) | 2% | 0% | 18% | 0% | 18µM* | -4
c1ccc(Nc2c(-c3ccco3)nc3ccccn23)cc1 | 256% | -1% | -11% | 5% | 25µM* | 2
Cc1ccc(CSc2nnc(-c3ccc4c(c3)OCO4)o2)cc1 | 2% | -3% | 19% | 2% | 35% | 0
O=c1[nH]c(-c2ccccc2)nc2sc(-c3ccccc3)cc12 | i | 1% | ? | 0% | . | 0
CC1=NOC(=O)/C1=C\c1ccc(-c2ccc(Cl)c(C(=O)O)c2)o1 | 5% | -4% | ? | -7% | . | 26
CCCCCn1nc(C(=O)Nc2ccc(C(=O)NC(C)(C)C)cc2)c2ccccc2c1=O | . | . | . | . | . | 8
CC1CCN(C(=O)c2cccc(S(=O)(=O)N3CCN(c4ccccc4)CC3)c2)CC1 | 1% | 18µM* | 4% | 2% | 1% | -1
CC1(C)Cc2nc3oc4c(N(CCO)Cc5ccccc5)ncnc4c3cc2CO1 | -1% | 5% | 8% | 5% | 14µM* | 7
CCOc1cc(S(=O)(=O)NCCc2cccc(C)c2)c(OCC)cc1-n1cnnn1 | 0% | 17% | -1% | 0% | 32µM* | 0
CN1CCN(CCCNC(=O)Nc2cccc3ccccc23)CC1 | 3% | 1% | -10% | 4% | 16µM* | 3
COc1cc(C(=O)/C=C/c2ccc(Cl)cc2Cl)ccc1OCC(=O)O | . | . | . | . | . | -1
CCOC(=O)c1cnn2c1[nH]c(=O)c1ccccc12 | 4% | 1% | -8% | 4% | 3.5µM* | -1
COc1cc(C2c3c(-c4cc(Cl)c(C)cc4O)n[nH]c3C(=O)N2Cc2ccco2)ccc1O (stereo not given) | . | . | . | . | . | -7
